The text below walks through data of PubChem BioAssay AID720650 (Broad Institute, 2013).

One may read the AC50 as the midpoint of the concentration-response curve, whichever way the signal moves.

The structures appear in SMILES notation. Calls of active or inactive are those of the source. The rule behind the calls is not given here.

The experiment can be described thus: C difficile toxins, biochemical counterscreen, UDPG substrate absence, confirmatory dose response (AID 720650). The settings on record: series mostly up to 19.5 µM.
Consider `CC1C(c2ccc3c(c2)OCO3)c2cc3c(cc2OC1N1CCOCC1)OCO3` (stereo not given), for which the AC50 result was “inactive”. Under `COc1cc(/C(C)=N/NC(=O)CSc2nnc(C)s2)ccc1O` stands “inactive”; under `S=c1nc(-c2ccc(Cl)cc2)[nH][nH]1`, 3.22 µM (active); under `OCC[C@H]1C[C@H](O)[C@@H](O)[C@@]2(Cc3ccccc3CO2)O1`, “inactive”. In the case of `COc1cc(/C=C/c2sc3ccccc3[n+]2CCCS(=O)(=O)[O-])ccc1O`, the AC50 result is “inactive”.
